Results taken from PubChem BioAssay.
Calls of active or inactive are those of the source.

How the values were obtained:
Albumin (Bos taurus) = Albumin (Bos taurus) (UniProt P02769); test: compounds binding labelled BSA control protein – biochemical, small-molecule microarray, Alexa647 label, 635/667 nm fluorescence, artefact control for SMM control protein annotation, profiling panel (AID 1118); conditions: BSA-A647 binding, fluorescence 635 nm, higher = more signal;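 further: score merges 667 nm emission intensity and signal-to-noise per printed compound spot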
Chain of Albumin (Bos taurus) (P02769 whole entry, looked up): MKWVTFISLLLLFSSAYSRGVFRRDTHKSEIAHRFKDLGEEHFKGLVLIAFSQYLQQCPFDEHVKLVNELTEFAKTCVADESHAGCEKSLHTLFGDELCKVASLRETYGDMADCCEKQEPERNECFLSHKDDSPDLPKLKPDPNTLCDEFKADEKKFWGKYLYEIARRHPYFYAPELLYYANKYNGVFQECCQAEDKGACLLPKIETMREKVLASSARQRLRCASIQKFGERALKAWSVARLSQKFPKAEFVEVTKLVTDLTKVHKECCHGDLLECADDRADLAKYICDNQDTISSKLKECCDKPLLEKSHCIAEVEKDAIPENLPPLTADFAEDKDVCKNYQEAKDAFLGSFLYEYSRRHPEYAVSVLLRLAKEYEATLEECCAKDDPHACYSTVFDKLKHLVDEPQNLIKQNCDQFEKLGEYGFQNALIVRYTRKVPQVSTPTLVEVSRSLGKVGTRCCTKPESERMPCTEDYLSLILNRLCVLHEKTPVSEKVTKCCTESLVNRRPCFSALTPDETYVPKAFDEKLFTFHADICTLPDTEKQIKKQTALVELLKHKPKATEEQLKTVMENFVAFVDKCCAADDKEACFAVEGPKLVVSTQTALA

[1] = probe aXIP binding to arrayed compounds – biochemical, NeuroSMM set, 635/667 nm fluorescence, primary screen (AID 1119); conditions: small-molecule microarray, higher = more signal, called active from +8 up or from −8 down;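 further: probe is the protein aXip251-270 applied at 1 µg/mL to compound-printed slides; binding of probe to printed compounds measured as 667 nm fluorescence plus signal to noise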
[2] = probe aNOTCH3 binding on compound microarray – biochemical, small-molecule microarray, 635/667 nm fluorescence, primary screen (AID 1120); conditions: higher = more signal;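 further: probe is a biotin-tagged antibody raised against NOTCH3 rather than NOTCH3 protein; score merges spot fluorescence near 667 nm with spot signal to noise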
[3] = probe aNOTCH2 binding on compound microarray – biochemical, small-molecule microarray, 635/667 nm fluorescence, primary screen (AID 1121); conditions: higher = more signal;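 further: score merges feature fluorescence read at 667 nm with its signal to noise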
[4] = molecular target: Carbonic anhydrase 2 (Homo sapiens) (UniProt P00918); test: compounds binding carbonic anhydrase 2 – biochemical, small-molecule microarray, Alexa647-labelled CAII, profiling panel (AID 1122); conditions: CAII-A647 binding fluorescence, higher = more signal
[5] = COS7 lysate on small-molecule microarray, probe aHis, 635 nm (AID 1123); conditions: COS7 cell lysate, fluorescence, higher = more signal;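 further: z-score combines 667nm fluorescence intensity with signal-to-noise per printed compound spot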
[6] = probe aLAP1 signal on lysate-treated microarray – cell lysate, small-molecule microarray, COS7 lysate, primary screen (AID 1124); conditions: probe aLAP1, fluorescence, higher = more signal;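 further: lysate comes from COS7 cells expressing LAP1 and is applied at 0.3 µg/mL; score merges spot fluorescence near 667 nm with signal-to-noise over triplicate slides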
Sam68 (KHDRBS1) = test: compounds binding KHDRBS1 protein – biochemical, small-molecule microarray, 635 nm fluorescence, primary screen (AID 1125); conditions: higher = more signal;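 further: score merges 667 nm channel intensity with signal to noise over triplicate slides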
[7] = system: Chordin-like protein 2 (CHRDL2); test: compounds binding chordin-like 2 – biochemical, small-molecule microarray, 635 nm fluorescence, primary screen (AID 1126); conditions: fluorescence 635 nm, higher = more signal;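 further: printed compound slides probed with Chrdl2 protein at 4 µg/mL for 1 h at 4 C; score merges 667 nm emission intensity with signal to noise over three replicate slides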
[8] = molecular target: Concanavalin-A (Canavalia ensiformis) (UniProt P02866); test: compounds binding concanavalin A lectin – biochemical, small-molecule microarray, Alexa647 label, 635 nm, artefact control for SMM control protein annotation, primary screen (AID 1127); conditions: ConA-A647 binding fluorescence, higher = more signal;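 further: z combines 667 nm emission intensity with signal-to-noise across three replicate slides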
Chain of Concanavalin-A (Canavalia ensiformis) (P02866 whole entry, looked up): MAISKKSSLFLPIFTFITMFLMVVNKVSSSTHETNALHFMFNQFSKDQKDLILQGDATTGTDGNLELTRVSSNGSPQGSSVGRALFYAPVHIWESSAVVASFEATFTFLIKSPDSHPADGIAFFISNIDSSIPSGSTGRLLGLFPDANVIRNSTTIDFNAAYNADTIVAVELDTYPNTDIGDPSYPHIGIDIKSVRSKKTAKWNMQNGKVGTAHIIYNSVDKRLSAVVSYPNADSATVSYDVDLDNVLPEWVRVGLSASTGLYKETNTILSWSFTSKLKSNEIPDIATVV

[9] = compounds binding Alexa647 anti-His antibody – biochemical, small-molecule microarray, 635 nm fluorescence, artefact control for SMM control protein annotation, primary screen (AID 1128); conditions: higher = more signal;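 further: score merges feature fluorescence with signal-to-noise for each printed compound spot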
[10] = system: Human papillomavirus type 1a E7 protein (residues 1-88); test: HPV1a E7 small-molecule binders, primary screen, biochemical, small-molecule microarray, residues 1-88, 635 nm (AID 1129); conditions: small-molecule microarray binding, fluorescence 635 nm; higher = more signal
[11] = molecular target: Focal adhesion kinase 1 (Homo sapiens) (UniProt Q05397); test: PTK2 protein binding on printed compound slides – biochemical, small-molecule microarray, 635/667 nm fluorescence, BSA, DTT, primary screen (AID 1130); conditions: 635 nm fluorescence, higher = more signal;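 further: composite of spot emission at 667 nm and signal to noise over triplicate slides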
Chain of Focal adhesion kinase 1 (Homo sapiens) (Q05397 whole entry, looked up): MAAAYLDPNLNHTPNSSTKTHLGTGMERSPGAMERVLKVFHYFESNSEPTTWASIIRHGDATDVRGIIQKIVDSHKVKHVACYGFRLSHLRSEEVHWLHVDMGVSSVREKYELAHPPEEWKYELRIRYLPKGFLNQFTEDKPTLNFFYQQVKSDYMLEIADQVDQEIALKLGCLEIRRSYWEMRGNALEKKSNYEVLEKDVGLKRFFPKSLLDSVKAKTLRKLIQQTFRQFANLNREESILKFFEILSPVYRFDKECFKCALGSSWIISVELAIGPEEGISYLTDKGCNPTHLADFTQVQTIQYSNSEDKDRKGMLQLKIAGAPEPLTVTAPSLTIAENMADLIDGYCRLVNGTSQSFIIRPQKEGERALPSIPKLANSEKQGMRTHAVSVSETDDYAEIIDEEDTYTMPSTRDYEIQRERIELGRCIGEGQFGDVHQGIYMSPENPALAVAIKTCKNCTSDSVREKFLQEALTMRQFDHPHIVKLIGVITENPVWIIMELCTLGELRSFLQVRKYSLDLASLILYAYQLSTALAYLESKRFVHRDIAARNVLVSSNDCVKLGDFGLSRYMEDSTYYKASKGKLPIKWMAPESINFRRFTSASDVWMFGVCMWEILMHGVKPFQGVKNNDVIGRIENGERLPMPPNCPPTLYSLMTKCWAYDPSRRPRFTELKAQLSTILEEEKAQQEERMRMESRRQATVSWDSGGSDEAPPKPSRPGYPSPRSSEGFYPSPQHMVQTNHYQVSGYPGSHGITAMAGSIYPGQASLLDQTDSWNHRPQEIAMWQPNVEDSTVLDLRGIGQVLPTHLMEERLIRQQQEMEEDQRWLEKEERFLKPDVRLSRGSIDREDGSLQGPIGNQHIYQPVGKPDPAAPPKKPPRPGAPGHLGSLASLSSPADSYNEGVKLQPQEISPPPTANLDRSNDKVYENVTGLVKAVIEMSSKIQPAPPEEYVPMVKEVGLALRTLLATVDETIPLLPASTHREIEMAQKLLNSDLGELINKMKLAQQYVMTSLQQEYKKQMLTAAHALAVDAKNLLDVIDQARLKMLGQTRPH

[12] = system: Fibrinogen (Alexa647-labelled); test: Alexa647-fibrinogen binding to printed small molecules – biochemical, small-molecule microarray, 635/667 nm fluorescence, artefact control for SMM control-protein annotation, profiling panel (AID 1131); conditions: fibrinogen-A647 binding fluorescence, higher = more signal;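 further: z-score merges 667 nm fluorescence with per-spot signal-to-noise over triplicate slides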
[13] = molecular target: Follistatin (Homo sapiens) (UniProt P19883); test: FST protein binding to printed compounds – biochemical, small-molecule microarray, 635/667 nm fluorescence, primary screen (AID 1132); conditions: 635 nm fluorescence, higher = more signal
Chain of Follistatin (Homo sapiens) (P19883 whole entry, looked up): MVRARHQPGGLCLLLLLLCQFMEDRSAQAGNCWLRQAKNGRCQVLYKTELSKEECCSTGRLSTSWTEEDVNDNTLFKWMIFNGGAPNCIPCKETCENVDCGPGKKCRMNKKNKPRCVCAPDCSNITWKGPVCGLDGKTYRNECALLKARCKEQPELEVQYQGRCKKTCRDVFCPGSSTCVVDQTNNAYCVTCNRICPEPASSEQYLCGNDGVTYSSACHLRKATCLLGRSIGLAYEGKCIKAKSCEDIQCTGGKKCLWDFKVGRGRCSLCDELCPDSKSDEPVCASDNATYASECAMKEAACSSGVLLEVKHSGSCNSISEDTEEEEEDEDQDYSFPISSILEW

[14] = molecular target: Fibroblast growth factor 2 (Homo sapiens) (UniProt P09038); test: basic fibroblast growth factor binding to printed compounds – biochemical, small-molecule microarray, 635/667 nm fluorescence, primary screen (AID 1133); conditions: FGF2, fluorescence 635/667, higher = more signal
Chain of Fibroblast growth factor 2 (Homo sapiens) (P09038 whole entry, looked up): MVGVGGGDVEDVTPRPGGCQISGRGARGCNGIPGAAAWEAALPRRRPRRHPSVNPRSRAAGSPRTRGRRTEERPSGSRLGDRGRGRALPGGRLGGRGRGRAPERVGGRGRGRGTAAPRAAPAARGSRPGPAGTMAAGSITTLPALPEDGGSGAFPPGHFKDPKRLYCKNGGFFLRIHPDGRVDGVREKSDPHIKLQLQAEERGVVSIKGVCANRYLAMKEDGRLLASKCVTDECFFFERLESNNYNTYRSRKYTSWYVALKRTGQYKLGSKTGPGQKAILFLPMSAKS

[15] = JC-1 mitochondrial potential readout, lung cancer cells – cell-based, A549, JC-1 fluorescence, basal, 24 h, 100 nL, profiling panel (AID 1138); conditions: higher = more signal;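 further: A549 lung adenocarcinoma cells under basal conditions with no added stimulus; test concentration not given here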
Lefty1 = Lefty1 protein binding to printed compounds – biochemical, small-molecule microarray, 635/667 nm fluorescence, primary screen (AID 1139); conditions: fluorescence 635/667, higher = more signal
[16] = system: wheat germ agglutinin (Triticum aestivum), Alexa647-labelled; test: Alexa647-WGA lectin binding to printed small molecules – biochemical, small-molecule microarray, 635/667 nm fluorescence, artefact control for SMM control-protein annotation, profiling panel (AID 1140); conditions: WGA-A647 binding, 635 nm fluorescence, higher = more signal;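 further: score merges 667 nm feature emission with signal to noise over triplicate slides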
[17] = molecular target: Luciferin 4-monooxygenase (Photinus pyralis) (UniProt P08659); test: inhibition of purified Photinus pyralis luciferase – biochemical, luminescence, purified enzyme, 2006 set, primary screen (AID 1141); conditions: purified firefly luciferase, SteadyGlo luminescence, 30 min; higher = more signal, called active from +8 up or from −8 down;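 further: cell-free assay with purified firefly luciferase at 100 ng per well in PBS; test concentration not given here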
Chain of Luciferin 4-monooxygenase (Photinus pyralis) (P08659 whole entry, looked up): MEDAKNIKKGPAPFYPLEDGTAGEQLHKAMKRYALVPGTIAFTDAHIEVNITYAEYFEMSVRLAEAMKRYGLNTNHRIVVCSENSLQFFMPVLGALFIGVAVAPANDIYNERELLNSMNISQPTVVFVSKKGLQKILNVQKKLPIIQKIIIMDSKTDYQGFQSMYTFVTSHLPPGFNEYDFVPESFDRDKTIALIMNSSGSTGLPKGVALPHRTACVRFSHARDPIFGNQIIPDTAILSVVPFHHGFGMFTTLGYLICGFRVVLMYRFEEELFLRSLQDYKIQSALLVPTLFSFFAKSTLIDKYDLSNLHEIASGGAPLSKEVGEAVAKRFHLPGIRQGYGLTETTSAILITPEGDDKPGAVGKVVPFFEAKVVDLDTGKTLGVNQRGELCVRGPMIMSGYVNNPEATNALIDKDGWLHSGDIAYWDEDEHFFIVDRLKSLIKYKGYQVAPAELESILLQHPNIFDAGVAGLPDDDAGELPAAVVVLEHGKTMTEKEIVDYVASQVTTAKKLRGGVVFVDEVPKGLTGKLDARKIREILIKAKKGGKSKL

Row | SMILES | composite z-score (Albumin (Bos taurus)) | composite Z-score [1] | composite z-score [2] | composite z-score [3] | composite z-score [4] | composite z-score [5] | composite z-score [6] | composite z-score (Sam68 (KHDRBS1)) | composite z-score [7] | composite z-score [8] | composite z-score [9] | composite z-score [10] | composite z-score [11] | composite z-score [12] | composite z-score [13] | composite z-score [14] | z-score [15] | composite z-score (Lefty1) | composite z-score [16] | z-score [17]
1 | COC(=O)[C@@]1(Cc2ccc(F)cc2)[C@H]2c3cc(C(=O)N4CCCC4)n(Cc4ccccn4)c3C[C@H]2CN1C(=O)c1ccccc1 | 0.0228 | -0.104 (inactive) | 0.547 | 0.417 | 0.482 | 2.95 | 0.382 | 1.17 | -0.22 | 0.627 | 1.58 | 1.25 | 1.01 | 0.903 | 0.37 | -0.453 | -0.0238 | -0.2 | -0.128 | 1.1 (inactive)
2 | CC(C)NC(=O)[C@@H]1c2ccccc2C(=O)N(Cc2ccc(OC(F)(F)F)cc2)[C@H]1c1ccc(CO)cc1 | -0.215 | -0.194 (inactive) | 0.503 | 0.321 | 0.268 | 1.35 | 0.651 | 1.3 | 0.215 | 0.882 | 0.7 | 1.18 | 0.344 | 0.529 | 1.34 | 1.22 | 0.107 | 0.868 | 0.45 | 0.441 (inactive)
3 | CC(C)C[C@H]1NC(=O)C([C@@H](C)OCc2ccccc2)NC(=O)[C@@]23C(=O)N[C@@H](Cc4ccccc4)C2[C@H](C)[C@@]2(C)O[C@H]2C3/C=C/C/C=C\CNC1=O (stereo not given in full) | 0.616 | 0.0578 (inactive) | 0.2 | -0.0148 | 0.412 | 1.51 | 0.653 | 1.3 | 0.736 | 0.234 | 1.42 | 1 | 0.231 | 0.504 | 1.24 | 0.434 | 0.487 | 1.01 | 0.999 | -0.53 (inactive)
4 | CC(C)=CCCC(C)=CC(O)C1C=CC2C(=O)NC(=O)C2N1Nc1ccc(Cl)cc1Cl (stereo not given) | 0.909 | -0.0883 (inactive) | 0.0952 | -0.0464 | 0.596 | 1.49 | 1.36 | 0.623 | 0.307 | 0.623 | 0.0944 | 1.19 | 1.15 | 0.44 | 1.29 | -0.935 | -0.974 | 0.0724 | 0.863 | -0.889 (inactive)
5 | C=C(C)[C@@H]1CC=C(C(O)C2C=CC3C(=O)N(C)C(=O)C3N2Nc2ccc([N+](=O)[O-])cc2[N+](=O)[O-])CC1 (stereo not given in full) | 0.689 | -0.37 (inactive) | 0.407 | 0.158 | 0.583 | 2.5 | 0.005 | 1.29 | 0.722 | 1.14 | 0.607 | 1.27 | 0.512 | 1 | 1.24 | -0.0675 | 1.88 | 0.424 | 0.799 | 0.511 (inactive)
6 | COc1ccc([Si](C)(C)[C@@H]2[C@@H](CC(=O)N3Cc4ccccc4C[C@H]3CO)O[C@]3(C(=O)N(Cc4cccc(N5CCOC5=O)c4)c4ccccc43)[C@H]2C)cc1 | -0.699 | 0.844 (inactive) | 0.0016 | -0.117 | 0.038 | 0.479 | 0.333 | 1.1 | 1.32 | 0.844 | 1.23 | 0.402 | 0.0975 | 0.0735 | 1.41 | 1.4 | -0.661 | 1.54 | -0.244 | 0.274 (inactive)
7 | C=CCNC(=O)[C@H]1[C@@H]2C(=O)O[C@@H](c3ccccc3)[C@@H](c3ccccc3)N2[C@@H](c2ccccc2OCCO)[C@]12C(=O)N(C(=O)OCCOC)c1ccc(C#Cc3ccc(OC)cc3)cc12 | 0.621 | -0.0052 (inactive) | -0.0613 | -0.146 | 0.609 | 1.94 | 1.1 | 1.24 | 0.0718 | 1.11 | 0.63 | 1.19 | 0.723 | 0.732 | 0.406 | 0.235 | -0.844 | 0.407 | 0.924 | -1.05 (inactive)
8 | CCCC[C@H]1C[C@@H]1[C@@H]1N(C(C)=O)[C@H](c2cccc(OC)c2)CC12CC2 | 0.219 | 0.797 (inactive) | 0.0026 | 0.0112 | 0.202 | 0.808 | 0.603 | -0.658 | -1 | -0.745 | -0.101 | 0.173 | 0.17 | 0.832 | -0.631 | -0.532 | 0.605 | -0.613 | 0.133 | 2.15 (inactive)
9 | COc1ccc([Si](C)(C)[C@@H]2[C@@H](CC(=O)N3CCC[C@H]3CO)O[C@]3(C(=O)N(Cc4ccc(N5CCOC5=O)cc4)c4ccccc43)[C@H]2C)cc1 | 0.746 | 0.408 (inactive) | -0.0362 | -0.136 | 0.408 | 1.02 | 0.373 | 1.31 | 0.509 | 0.884 | 1.02 | 0.783 | 0.939 | 0.867 | 0.441 | 0.672 | 0.735 | 0.646 | 0.471 | -1.83 (inactive)
10 | [N-]=[N+]=Nc1ccccc1C[C@]1(C(=O)N2CCOCC2)N=C(c2ccc(OCCCO)cc2)O[C@H]1c1ccccc1N=[N+]=[N-] | 0.832 | 0.317 (inactive) | 0.472 | -0.14 | 0.648 | 3.09 | 0.654 | 1.28 | 0.86 | 1.15 | 2.37 | 1.19 | 1.08 | 0.96 | 1.41 | 1.79 | 0.268 | 1.41 | 0.97 | -4.36 (inactive)
11 | O=C1N(CCS(=O)(=O)c2ccccc2)c2ccccc2C[C@]12N=C(c1ccc(OCCCO)cc1)O[C@@H]2c1ccccc1 | 0.815 | 1.86 (inactive) | -0.221 | -0.0694 | 0.584 | 3.22 | 2.17 | 1.29 | 1.25 | 1.05 | 2.16 | 0.806 | 0.311 | 0.783 | 1.41 | 1.71 | 0.972 | 0.393 | 0.392 | -0.889 (inactive)
